# A selection: hits, their analogues and other compounds. The true share with any hit is near 1.9%.
# MCL1-BIM inh: disrupts human MCL1 binding to BIM-BH3 peptide; AID 2057; GST-MCL1 / FITC-Bim-BH3 fluorescence polarization; Q07820; inhibition, % at 10.9 µM; 320,000 compounds, 0.68% hits;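 active = inhibition above the mean inhibition of all tested compounds plus 3 SD, set per campaign, cut at about 40% in these data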;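 also: 0% = DMSO wells and 100% = unlabeled Bim-BH3 peptide control; higher means more loss of mP so more displacement of Bim peptide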
# LANA-H2A inh: blocks KSHV LANA binding to histone H2A/H2B. 320,000 compounds, 0.6% hits. cell-free LANA-H2A/H2B peptide, fluorescence polarization. inhibition, % (no concentration beside the values). Q9QR71; in the data active = inhibition mostly above about 10%, no sharp cut-off; inactive = mostly below about 6.7%
# Yeast superoxide: yeast age-related superoxide inhibition as caloric restriction mimetic. superoxide response (% of plate mean), % at 10 µM. S. cerevisiae aged cells, superoxide DHE fluorescence; hits give low values. 330,000 compounds, 0.18% hits. AID 2690;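 active = superoxide response under a set limit, about three screen SD below normal, cut at about 65% in these data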;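 also: yeast aged for seven days with compound at 30 °C before DHE staining; 100% = average MFI of all compound-treated wells on the plate with controls excluded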
# MEX-5 binding: C. elegans MEX-5 TCR-2 RNA binding activity | activity score (negative = inhibition of binding), % at 10 µM | 300,000 compounds, 0.38% hits | Q9XUB2 | AID 1832 | MEX-5/FITC-TCR2 RNA binding, fluorescence polarization; hits give low values;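 active = inhibition past about -25% in most replicates, and total fluorescence under double the plate's negative control median, limit read from the data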;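 also: 0% = DMSO and -100% = 5 µM competing unlabeled TCR2 RNA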
# Target sequence (Q9XUB2 whole entry, looked up): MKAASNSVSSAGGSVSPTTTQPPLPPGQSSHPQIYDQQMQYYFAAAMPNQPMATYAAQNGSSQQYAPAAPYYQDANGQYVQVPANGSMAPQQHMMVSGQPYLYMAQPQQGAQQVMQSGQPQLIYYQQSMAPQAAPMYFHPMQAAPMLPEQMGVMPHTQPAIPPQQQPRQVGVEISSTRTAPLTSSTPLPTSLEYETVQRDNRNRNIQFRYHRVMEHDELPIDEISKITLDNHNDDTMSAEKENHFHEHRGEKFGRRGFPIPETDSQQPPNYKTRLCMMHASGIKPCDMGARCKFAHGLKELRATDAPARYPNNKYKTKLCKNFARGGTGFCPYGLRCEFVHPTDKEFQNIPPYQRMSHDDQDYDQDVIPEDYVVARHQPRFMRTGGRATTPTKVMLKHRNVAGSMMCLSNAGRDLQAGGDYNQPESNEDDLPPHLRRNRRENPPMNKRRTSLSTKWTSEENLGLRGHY
# Bcl-xL primary: inhibitors of human Bcl-xL; Q07817; GST-Bcl-xL / FITC-Bim BH3 peptide fluorescence polarization; inhibition, % at 10.9 µM; 320,000 compounds, 0.7% hits; AID 2129;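 active = inhibition above the mean of all tested compounds plus 3 SD, cutoff set per campaign, cut at about 30% in these data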;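 also: 0% = DMSO wells and 100% = unlabeled Bim-BH3 peptide competitor; inhibitors lower millipolarization by displacing the labeled peptide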
# GLD-1 RNA inh: GLD-1-TGE RNA interaction inhibition (C. elegans) | inhibition, % at 5.96 µM | 320,000 compounds, 0.44% hits | AID 2280 | purified GLD-1 + fluorescein TGE RNA, fluorescence polarization | Q17339;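 active = percent inhibition above a per-plate cutoff, the plate mean of test compounds plus 3 SD, cut at about 30% in these data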;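 also: 0% = DMSO wells with GLD-1 and probe and 100% = wells lacking GLD-1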
# CR mimetic CP: yeast aging superoxide inhibition, cherry pick confirmation; shares compounds with Yeast superoxide; S. cerevisiae aging, superoxide DHE fluorescence; hits give low values; superoxide response (% of plate), % at 10 µM; 850 compounds, 1% hits; AID 434994;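 active = superoxide signal below 65% of the plate average of sample wells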;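 also: cells aged with compound for 7 days at 30 degrees C before staining; 100% equals mean DHE fluorescence of all compound wells on the plate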
# DHE counter: counter-screen for compounds affecting DHE oxidation and fluorescence in yeast | shares compounds with Yeast superoxide | S. cerevisiae BY4741, flow cytometry; hits give low values | fluorescence response, % at 10 µM | 850 tested, under 10 active;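 active = fluorescence response below 15%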;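 also: percent of the mean fluorescence averaged over all compound wells on the plate; lower means stronger quenching of DHE signal or ROS scavenging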
# * marks the source's active call; other numbers are inactive results; x = no result shown.
SMILES,MCL1-BIM inh,LANA-H2A inh,Yeast superoxide,MEX-5 binding,Bcl-xL primary,GLD-1 RNA inh,CR mimetic CP,DHE counter
C[C@]12CC[C@@H](O)C[C@@H]1CC[C@@H]1[C@@H]2CC[C@]2(C)C(=O)CC[C@@H]12,12,-16,75,2,7,8,x,x
OCC[n+]1c2ccccc2nc2ccc(N3CCOCC3)cc21,15,-2,43*,-6,10,1,66,91
C[C@]1(O)CCC2C3CC[C@@H]4CC(=O)CC[C@]4(C)C3CC[C@@]21C (some centres not stated),x,-5,61*,x,x,-4,88,94
Fc1cccc(F)c1CN1CCN(c2ccc(Cl)cc2)CC1,-4,-1,38*,1,1,4,99,91
CC(C)NC(C)Cc1ccc(I)cc1 (configuration not stated),-8,0,95,x,4,7,x,x
FC(F)(F)c1ccccc1CCN1CCNCC1,5,-7,112,-3,4,-10,x,x
CC(=O)[C@H]1CCC2C3CC[C@H]4C[C@@H](O)CC[C@]4(C)C3CC[C@@]21C (some centres not stated),x,-1,99,x,x,1,x,x
C[C@]12CCC3C(CC[C@H]4C[C@H](O)CC[C@]34C)C1CCC2=O (some centres not stated),x,-2,57*,x,x,2,74,101
C[C@]12CCC3C(CC[C@H]4CC(=O)CC[C@]34C)C1CCC2=O (some centres not stated),x,2,71,x,x,2,x,x
Fc1ccc(CN2CCN(c3ccc(Cl)cc3)CC2)cc1,2,4,82,0,3,0,x,x
C[C@]12CCC(=O)C[C@H]1CC[C@@H]1[C@@H]2CC[C@]2(C)C(=O)CC[C@@H]12,x,x,60*,x,x,-1,83,93
CC(=O)O[C@H]1CCC2C3CC[C@H]4[C@@H](O)[C@H](O)CC[C@]4(C)C3CC[C@@]21C (some centres not stated),x,x,x,x,x,x,104,92
CCCCn1c(C)c(C(=O)OCC)c2c(CN3CCCC3)c(O)ccc21,6,-4,88,2,5,-2,x,x
